Bioassay records deposited in PubChem BioAssay by several laboratories.
In the library only some 2.8% were active in any assay of this set; here they are far more common.
Peg3 promoter = Peg3 promoter-driven luciferase inhibitors, primary screen, cell-based, HeLa, luciferase luminescence | AID 588405, 2011 | HeLa PEG-Prom luciferase reporter, overnight | 360,000 compounds, 1.7% hits | inhibition, % at 20 µM;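 active = inhibition of at least 50% at 20 µM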
Beta2AR agonist = beta2AR agonists driving receptor internalization, primary screen, cell-based, FAP fluorogen, flow cytometry | response, % (test concentration not listed) | Am2.2-beta2AR cells | 340,000 compounds, 0.43% hits | Beta-2 adrenergic receptor (Homo sapiens), P07550;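 active = response above a set limit, near 3 SD of response in nonfluorescent compounds, cut at about 42% in these data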
Target sequence (P07550 whole entry, looked up): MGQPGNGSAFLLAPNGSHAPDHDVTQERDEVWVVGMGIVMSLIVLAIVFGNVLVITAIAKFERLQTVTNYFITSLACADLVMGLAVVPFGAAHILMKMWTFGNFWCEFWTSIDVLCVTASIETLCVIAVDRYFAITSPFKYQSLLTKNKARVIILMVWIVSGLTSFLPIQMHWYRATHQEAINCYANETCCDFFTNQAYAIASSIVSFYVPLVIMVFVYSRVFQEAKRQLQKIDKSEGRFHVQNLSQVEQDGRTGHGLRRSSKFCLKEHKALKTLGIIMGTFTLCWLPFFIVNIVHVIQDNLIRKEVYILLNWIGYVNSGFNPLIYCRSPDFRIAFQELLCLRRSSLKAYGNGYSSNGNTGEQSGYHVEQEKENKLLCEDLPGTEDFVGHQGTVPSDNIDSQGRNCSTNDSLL
CF NFkB block = inhibitors of PAF-induced NF-kB signaling, primary screen, cell-based, GFP fluorescence, uHTS; 360,000 compounds, 0.86% hits; inhibition, % at 5 µM; KKLEB NF-kB-GFP reporter, GFP fluorescence overnight;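 active = at least 50% inhibition at 5 µM, scaled per plate between neutral and stimulator controls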;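 also: PAF is a Pseudomonas aeruginosa culture filtrate used as stimulus; plate controls were PAF-stimulated DMSO wells for no effect and unstimulated DMSO wells for full effect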
MITF TRPM1 inh = inhibitors of MITF-dependent TRPM1 promoter reporter, primary screen, cell-based, SK-MEL-5, single point, luciferase | SK-MEL-5 TRPM1 promoter luciferase, 24 h | inhibition, % at 12.5 µM | 330,000 compounds, 0.83% hits | AID 488899, 2010;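 active = mean inhibition across replicates of 60% or more, whatever share of single replicates reaches that level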
KKLEB tox = cytotoxicity in KKLEB CF airway cells, primary screen, cytotoxicity control for CF NF-kB inhibitor project, cell-based, uHTS, fluorescence assay plates. KKLEB CF airway cells viability, ATPlite luminescence, overnight; hits give low values; cells stimulated with P. aeruginosa culture filtrate. AID 602141, 2011. 360,000 compounds, 0.36% hits. activity change (cytotoxicity), % at 5 µM;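 active = corrected activity change at or below -50% at 5 µM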
HIF-2a inh = HIF-2a reporter inhibitors, primary screen, luminescence, 786-0 RCC cells; 786-0 RCC cells HIF-2a reporter, luciferase luminescence, overnight; inhibition, % at 18.8 µM; AID 624352, 2012; 360,000 compounds, 0.72% hits;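 active = inhibition of the luminescence signal of 40% or more relative to plate controls, in a single-dose primary screen at 18.75 µM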
The depositor's hits bear a star; nt = no result shown.

SMILES	Peg3 promoter	Beta2AR agonist	CF NFkB block	MITF TRPM1 inh	KKLEB tox	HIF-2a inh
COc1ccc(S(=O)(=O)N2CCCCC2)cc1NC(=O)CN(Cc1ccco1)Cc1ccco1	54*	18	2	32	16	15
COc1ccc(-n2c(-c3ccc(Br)cc3)c[n+]3c2CCc2ccccc2-3)cc1	19	-17	20	98*	-36	14
CN(C)c1ccc(CCc2ccc(N)cc2)cc1	-60	17	6	43	12	83*
COc1cccc(CNC(=O)COC(=O)c2ccc(-c3ccc(O)cc3)cc2)c1	14	nt	32	nt	-9	2
COc1cc(-c2nnc(NC(=O)CCS(=O)(=O)c3ccccc3)o2)cc(OC)c1OC	-56	0	3	13	3	-10
COc1ccc(-c2csc(NC(=O)CSc3nc4ccccc4c(=O)[nH]3)n2)cc1	-11	3	71*	1	-33	-38
O=C(COC(=O)CCN1C(=O)/C(=C\C=C\c2ccccc2)SC1=S)Nc1cc(F)ccc1F	-10	-3	-16	63*	-4	83*
C[C@@H]1CN([C@H](C)CO)C(=O)c2cc(Br)cnc2O[C@H]1CN(C)C(=O)Nc1ccc2c(c1)OCO2	-5	nt	-7	nt	0	-6
c1cc(-c2cc3cc(N4CCOCC4)ccc3o2)cs1	-98	1	-7	-31	-70*	-247
NCCOc1ccccc1-c1ccccc1	-1	4	2	0	4	18
O=S(=O)(Nc1cccc2ccccc12)c1cccs1	0	4	-23	12	-16	-13
